According to PubChem BioAssay AID1159580 (chemical genetic matrix, 2015):
Screen size: about 5,500 compounds; about 2,000 (36%) were called active. Inconclusive results (about 18%) are left out. Cut-off read from the data, not from the text of the source: active = normalized growth mostly below about 0.91 (no sharp cut-off); inconclusive = no clear call, values can overlap the other calls; inactive = mostly above about 0.92. Some of the results follow.

Test: chemical genetic growth profiling, strain panel (AID 1159580);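 note: tested at 20 µM; growth read once vehicle control cultures reached saturation at 30 °C; 1 = growth at the plate median or of vehicle wells; lower values mean less growth of the strain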
Details: S. cerevisiae deletion strains, growth OD

Measured: normalized growth

COc1cc(N)c(Cl)cc1C(=O)NC1CCN(Cc2ccccc2)CC1
inactive: locus YAL013W, strain DEP1, stronger effect = lower value 0.997 | locus YAL021C, strain ccr4, stronger effect = lower value 1 | locus YAL026C, strain drs2, stronger effect = lower value 1 | locus YAL030W, strain snc1, stronger effect = lower value 1 | locus YBL061C, strain skt5, stronger effect = lower value 0.997 | locus YBR009C, strain hhf1, stronger effect = lower value 0.999 | locus YBR021W, strain FUR4, stronger effect = lower value 1.07 | locus YBR023C, strain chs3, stronger effect = lower value 0.995 | locus YBR171W, strain sec66, stronger effect = lower value 0.999 | locus YBR229C, strain ROT2, stronger effect = lower value 0.988 | locus YBR231C, strain swc5, stronger effect = lower value 1 | locus YBR279W, strain paf1, stronger effect = lower value 0.999 | locus YCL011C, strain gbp2, stronger effect = lower value 0.994 | locus YCL016C, strain dcc1, stronger effect = lower value 1 | locus YCL029C, strain bik1, stronger effect = lower value 0.962 | locus YCL061C, strain MRC1, stronger effect = lower value 0.984 | locus YCL069W, strain vba3, stronger effect = lower value 0.993 | locus YCR088W, strain abp1, stronger effect = lower value 0.993 | locus YDL005C, strain med2, stronger effect = lower value 0.996 | locus YDL035C, strain GPR1, stronger effect = lower value 1 | locus YDL040C, strain nat1, stronger effect = lower value 0.992 | locus YDL074C, strain BRE1, stronger effect = lower value 0.97 | locus YDL101C, strain DUN1, stronger effect = lower value 0.981 | locus YDL134C, strain PPH21, stronger effect = lower value 0.999 | locus YDL185W, strain tfp1, stronger effect = lower value 0.954 | locus YDL192W, strain arf1, stronger effect = lower value 0.992 | locus YDR001C, strain nth1, stronger effect = lower value 0.999 | locus YDR069C, strain doa4, stronger effect = lower value 0.992 | locus YDR101C, strain arx1, stronger effect = lower value 0.982 | locus YDR137W, strain rgp1, stronger effect = lower value 1.01 | locus YDR150W, strain NUM1, stronger effect = lower value 0.987 | locus YDR159W, strain sac3, stronger effect = lower value 1 | locus YDR162C, strain NBP2, stronger effect = lower value 0.996 | locus YDR195W, strain ref2 0.986 | locus YDR297W, strain sur2, stronger effect = lower value 0.994 | locus YDR318W, strain mcm21, stronger effect = lower value 0.981 | locus YDR334W, strain swr1, stronger effect = lower value 0.998 | locus YDR335W, strain msn5, stronger effect = lower value 0.986 | locus YDR388W, stronger effect = lower value 0.993 | locus YDR392W, strain spt3, stronger effect = lower value 0.995 | locus YDR502C, strain sam2, stronger effect = lower value 1.01 | locus YEL003W, strain gim4, stronger effect = lower value 0.999 | locus YEL037C, strain rad23, stronger effect = lower value 0.996 | locus YEL061C, strain CIN8 (second series), stronger effect = lower value 0.998 | locus YEL061C, strain CIN8, stronger effect = lower value 0.995 | locus YER015W, strain faa2, stronger effect = lower value 1 | locus YER016W, strain bim1, stronger effect = lower value 0.994 | locus YER110C, stronger effect = lower value 0.995 | locus YER111C, strain swi4, stronger effect = lower value 0.991 | locus YER155C, strain BEM2 (second series), stronger effect = lower value 0.988 | locus YER155C, strain BEM2, stronger effect = lower value 0.982 | locus YER167W, strain BCK2, stronger effect = lower value 0.996 | locus YFR010W, strain ubp6, stronger effect = lower value 0.999 | locus YGL078C, strain dbp3, stronger effect = lower value 0.996 | locus YGL086W, strain mad1, stronger effect = lower value 1 | locus YGL167C, strain pmr1, stronger effect = lower value 1 | locus YGL173C, strain kem1, stronger effect = lower value 0.998 | locus YGL227W, strain vid30, stronger effect = lower value 0.998 | locus YGL240W, strain doc1, stronger effect = lower value 0.997 | locus YGL248W, strain PDE1, stronger effect = lower value 1 | locus YGL253W, strain hxk2, stronger effect = lower value 0.992 | locus YGR078C, strain PAC10, stronger effect = lower value 0.982 | locus YGR135W, strain pre9, stronger effect = lower value 0.998 | locus YGR229C, strain SMI1, stronger effect = lower value 1.02 | locus YGR252W, strain gcn5, stronger effect = lower value 1.15 | locus YHR013C, strain ard1, stronger effect = lower value 0.996 | locus YHR027C, strain rpn1, stronger effect = lower value 1 | locus YHR030C, strain SLT2, stronger effect = lower value 0.996 | locus YHR079C, strain IRE1 (second series), stronger effect = lower value 0.977 | locus YHR094C, strain hxt1, stronger effect = lower value 0.974 | locus YHR129C, strain ARP1, stronger effect = lower value 0.993 | locus YHR142W, strain chs7, stronger effect = lower value 0.993 | locus YHR200W, strain rpn10, stronger effect = lower value 0.989 | locus YIL066C, strain RNR3, stronger effect = lower value 0.98 | locus YIL073C, strain SPO22, stronger effect = lower value 0.997 | locus YIL125W, strain kgd1, stronger effect = lower value 0.997 | locus YIR030C, strain dcg1, stronger effect = lower value 0.988 | locus YJL092W, strain hpr5, stronger effect = lower value 0.987 | locus YJL095W, strain BCK1 (second series), stronger effect = lower value 0.998 | locus YJL095W, strain BCK1, stronger effect = lower value 0.999 | locus YJL115W, strain asf1, stronger effect = lower value 0.987 | locus YJL129C, strain trk1, stronger effect = lower value 0.992 | locus YJL134W, strain LCB3, stronger effect = lower value 0.998 | locus YJL154C, strain vps35, stronger effect = lower value 1 | locus YJL164C, strain tpk1, stronger effect = lower value 1 | locus YJL166W, strain qcr8, stronger effect = lower value 0.996 | locus YJL168C, strain set2, stronger effect = lower value 0.99 | locus YJL187C, strain SWE1 (second series), stronger effect = lower value 0.966 | locus YJL187C, strain SWE1, stronger effect = lower value 0.99
